Measured values as given in PubChem BioAssay AID624141 (Broad Institute, 2012).
Hit rate of the full screen: of about 17,000 compounds, about 260 (1.5%) were called active.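 The calls were made as follows: active = spot fluorescence over background with P-value below 7% in all four replicate spots, showing protein binding; inactive = the rest.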 For the sample, actives were picked, then their nearest neighbours and some compounds at random.

Biological target: Myc proto-oncogene protein (Homo sapiens) (UniProt P01106)
Assay: small molecules binding His-tagged c-Myc – biochemical, small molecule microarray, anti-His fluorescence, primary screen (AID 624141)

Chain of Myc proto-oncogene protein (Homo sapiens) (P01106 whole entry, looked up): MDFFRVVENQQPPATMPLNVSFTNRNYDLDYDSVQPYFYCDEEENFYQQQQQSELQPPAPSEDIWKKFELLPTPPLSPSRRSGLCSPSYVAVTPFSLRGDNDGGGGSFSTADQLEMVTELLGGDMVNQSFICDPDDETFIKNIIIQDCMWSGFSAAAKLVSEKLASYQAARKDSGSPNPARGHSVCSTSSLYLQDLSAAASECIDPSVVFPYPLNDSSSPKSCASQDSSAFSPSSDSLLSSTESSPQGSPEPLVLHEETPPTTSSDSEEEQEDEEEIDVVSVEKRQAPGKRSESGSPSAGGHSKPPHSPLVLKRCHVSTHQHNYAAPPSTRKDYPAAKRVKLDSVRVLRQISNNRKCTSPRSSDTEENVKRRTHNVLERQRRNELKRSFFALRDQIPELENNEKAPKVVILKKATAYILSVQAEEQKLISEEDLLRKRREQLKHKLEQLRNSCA

Row | SMILES | outcome
1 | C[C@H](CO)N1C[C@H](C)[C@@H](CN(C)C(=O)Nc2ccccc2)Oc2ccc(NC(=O)C3CC3)cc2CC1=O | inactive
2 | C[C@H]1CN([C@@H](C)CO)C(=O)c2cccc(NC(=O)Nc3ccc(C(F)(F)F)cc3)c2O[C@H]1CN(C)C(=O)NC1CCCCC1 | active
3 | NC(=O)C1=C[C@H](c2csc3ccccc23)C[C@H](OCc2ccc(CO)cc2)O1 | inactive
4 | O=C(Nc1ccc(Cl)cc1C(=O)NCc1ccco1)c1ccco1 | inactive
5 | C[C@H](CO)N1C[C@H](C)[C@@H](CN(C)C(=O)Nc2cccc3ccccc23)OCCCC[C@H](C)Oc2ccc(N(C)C)cc2C1=O | active
6 | C[C@@H]1CN([C@@H](C)CO)C(=O)c2cccc(NC(=O)c3ccc(-c4nccs4)cc3)c2O[C@H]1CN(C)C(=O)Nc1ccccc1 | inactive
7 | COc1ccc(C#Cc2ccc3c(c2)[C@]2(C(=O)N3)[C@H](C(=O)N3CCc4cc(OC)c(OC)cc4C3)[C@H]3C(=O)O[C@H](c4ccccc4)[C@H](c4ccccc4)N3[C@@H]2c2ccc(O)cc2)cc1 | inactive
8 | C[C@@H]1CN([C@H](C)CO)C(=O)c2cc(NS(=O)(=O)c3cn(C)cn3)ccc2O[C@@H](C)CCCCO[C@H]1CN(C)C | inactive
9 | C[C@@H]1CCCCO[C@@H](CN(C)C(=O)Nc2ccccc2)[C@@H](C)CN([C@@H](C)CO)C(=O)c2cc(N(C)C)ccc2O1 | inactive
10 | COc1ccccc1NC(=O)CNC(=O)c1ccc(C)cc1 | inactive
11 | Cc1cc2nc(-c3ccc(NC(=O)COc4ccccc4[N+](=O)[O-])cc3)oc2cc1C | inactive
12 | CCCCc1nn(-c2ccccc2C(F)(F)F)c(=O)n1Cc1ccc(-c2ccccc2S(=O)(=O)NC(=O)c2sccc2C)cc1 | active
13 | C[C@H](CO)N1C[C@H](C)[C@@H](CN(C)C(=O)NC2CCCCC2)Oc2c(NC(=O)Nc3ccc(F)cc3)cccc2C1=O | inactive
14 | Cc1noc(C)c1S(=O)(=O)Nc1cccc2c1O[C@@H](CN(C)S(=O)(=O)c1cn(C)cn1)[C@@H](C)CN([C@H](C)CO)C2=O | inactive
15 | C/C(=C\CC[C@H](CO)[C@@H]1CC[C@]2(C)C3=C(CC[C@@]12C)[C@@]1(C)CCC(=O)C(C)(C)C1CC3)C(=O)O (some centres undefined) | inactive
16 | O=C1NC(Cc2c[nH]c3ccccc23)C(=O)N2CCCC12 (centres undefined) | inactive
17 | O=C(NCC1CCCO1)c1ccc(NC(=O)c2cc(-n3cnnc3)ccc2Cl)cc1 (centres undefined) | inactive
18 | C[C@@H]1CN([C@@H](C)CO)C(=O)c2cc(NC(=O)C3CC3)ccc2O[C@H]1CN(C)C | inactive
19 | COc1ccc(C#Cc2ccc3c(c2)[C@]2(C(=O)N3)[C@H](C(=O)N3CCCCCCC3)[C@H]3C(=O)O[C@H](c4ccccc4)[C@H](c4ccccc4)N3[C@@H]2c2ccc(O)cc2)cc1 | inactive
20 | C[C@@H]1CN([C@H](C)CO)C(=O)Cc2cc(NC(=O)C3CC3)ccc2O[C@H]1CN(C)Cc1ccc2c(c1)OCO2 | inactive
21 | O=C(COc1ccc(C(=O)Nc2ccccc2Cl)cc1)Nc1ccc(Oc2ccccc2)cc1 | inactive
22 | C[C@@H]1CN([C@@H](C)CO)C(=O)c2cc(NC(=O)C3CCCCC3)ccc2O[C@@H](C)CCCCO[C@@H]1CN(C)Cc1ccc(C(=O)O)cc1 | inactive
23 | Cc1noc(C)c1S(=O)(=O)Nc1ccc2c(c1)C(=O)N([C@H](C)CO)C[C@@H](C)[C@@H](CN(C)Cc1ccccc1)OCCCC[C@@H](C)O2 | inactive
24 | C=C(C(=O)O)C1CCC(CCC)OC1=O (centres undefined) | inactive
25 | COc1cc(CN2CCN(CCO)CC2)c([N+](=O)[O-])cc1OC | inactive

Row | SMILES | outcome
26 | Cc1ccc(-n2c(SCC(=O)Nc3ccccc3F)nnc2-c2ccccc2)cc1C | inactive
27 | CC(C)NC(=O)N(C)C[C@@H]1Oc2ccc(NS(=O)(=O)c3ccccc3)cc2C(=O)N([C@@H](C)CO)C[C@H]1C | inactive
28 | CNC[C@@H]1OCCCC[C@H](C)Oc2ccc(NC(=O)Nc3ccccc3)cc2C(=O)N([C@H](C)CO)C[C@H]1C | inactive
29 | O=C1C(=O)N(CCn2c3ccccc3c3nc4ccccc4nc32)c2ccccc21 | inactive
30 | C[C@@H]1CN([C@@H](C)CO)C(=O)c2cc(NC(=O)Cc3ccccc3)ccc2O[C@@H](C)CCCCO[C@@H]1CN(C)C(=O)Nc1ccccc1 | inactive
31 | CC(C)NC(=O)N(C)C[C@@H]1OCCCC[C@H](C)Oc2ccc(NC(=O)Nc3ccccc3)cc2C(=O)N([C@H](C)CO)C[C@@H]1C | inactive
32 | C[C@@H]1CCCCO[C@@H](CN(C)Cc2ccc(C(=O)O)cc2)[C@H](C)CN([C@H](C)CO)C(=O)c2cc(NC(=O)Nc3ccc(F)cc3)ccc2O1 | inactive
33 | Cc1noc(C)c1S(=O)(=O)N(C)C[C@H]1Oc2c(NC(=O)c3cnccn3)cccc2C(=O)N([C@H](C)CO)C[C@H]1C | active
34 | Cc1ccc(C(=O)CSc2nsc3sc(C(=O)c4ccc(C)cc4)c(N)c23)cc1 | inactive
35 | C[C@@H]1CCCCO[C@H](CN(C)C(=O)Nc2ccc3c(c2)OCO3)[C@H](C)CN([C@H](C)CO)C(=O)c2cc(NS(C)(=O)=O)ccc2O1 | inactive
36 | CC1=COC(O[C@@H]2O[C@H](CO)[C@@H](O)[C@H](O)[C@H]2O)C2C1CC(O)C2CO (some centres undefined) | inactive
37 | C=CC1c2cc(O)c(OC)cc2CCN1Cc1cccc(OC(F)(F)F)c1 (centres undefined) | inactive
38 | COC(=O)Cc1csc(Nc2c(C)n(C)n(-c3ccccc3)c2=O)n1 | inactive
39 | CC(C)C[C@](O)(C(=O)OCc1ccc(O[C@@H]2O[C@H](CO)[C@@H](O)[C@H](O)[C@H]2O)cc1)[C@H](O)C(=O)OCc1ccc(O[C@@H]2O[C@H](CO)[C@@H](O)[C@H](O)[C@H]2O)cc1 | inactive
40 | C[C@@H]1CCCCO[C@@H](CN(C)C(=O)Cc2ccccc2)[C@H](C)CN([C@@H](C)CO)C(=O)c2cc(NC(=O)Nc3ccc(F)cc3)ccc2O1 | active
41 | O=C1O[C@H](c2ccccc2)[C@H](c2ccccc2)N2[C@H]1[C@@H](C(=O)N1CCN(c3ncccn3)CC1)[C@]1(C(=O)Nc3ccccc31)[C@H]2c1ccc(OCCO)cc1 | inactive
42 | C[C@@H]1CN([C@@H](C)CO)C(=O)CCCn2cc(nn2)CO[C@H]1CN(C)C(=O)Nc1ccc(N2CCCCC2)cc1 | inactive
43 | C[C@@H]1CN([C@@H](C)CO)C(=O)c2cc(NC(=O)C3CCCCC3)ccc2O[C@@H]1CN(C)S(=O)(=O)c1ccc(F)cc1 | inactive
44 | COc1ccc2ccccc2c1CNCc1ccccn1 | active
45 | C[C@@H]1CCCCO[C@H](CN(C)C(=O)Nc2ccccc2)[C@H](C)CN([C@@H](C)CO)C(=O)c2cc(N(C)C)ccc2O1 | inactive
46 | C[C@H](CO)N1C[C@H](C)[C@H](CN(C)C(=O)Nc2ccc(C(F)(F)F)cc2)Oc2ccc(NS(=O)(=O)c3ccccc3)cc2CC1=O | inactive
47 | C[C@H]1CN([C@@H](C)CO)C(=O)c2cc(NS(=O)(=O)c3ccccc3)ccc2O[C@@H]1CN(C)C(=O)NC1CCCCC1 | inactive
48 | C[C@@H]1CCCCO[C@H](CN(C)Cc2ccccc2)[C@H](C)CN([C@@H](C)CO)C(=O)c2cc(NS(=O)(=O)c3ccccc3)ccc2O1 | inactive
49 | O=C1O[C@@H](c2ccccc2)[C@@H](c2ccccc2)N2[C@@H](c3ccccc3OCCO)[C@]3(C(=O)Nc4ccc(C#CC5(O)CCCCCC5)cc43)[C@@H](C(=O)N3CCCCCCC3)[C@H]12 | inactive
50 | CN1CCN(C(=O)C2=C[C@@H](c3ccc(Br)cc3)C[C@@H](OCCCCO)O2)CC1 | inactive

Row | SMILES | outcome
51 | C[C@@H]1CN([C@H](C)CO)C(=O)Cc2cc(NC(=O)C3CC3)ccc2O[C@H]1CN(C)Cc1ccc(Cl)c(Cl)c1 | active
52 | CCn1c2ccccc2c2nnc(SCC(=O)O)nc21 | inactive
53 | C[C@@H]1CCCCO[C@H](CN(C)C(=O)Nc2ccccc2)[C@H](C)CN([C@H](C)CO)C(=O)c2cc(NC(=O)Nc3ccccc3)ccc2O1 | inactive
54 | CCOc1ccc(NC(=O)C2CC(=O)n3c(nc4ccccc43)N2)cc1 (centres undefined) | inactive
55 | O=C(Nc1cccc(CCc2ccccn2)c1)c1ccc(Cl)cc1 | inactive
56 | C[C@@H]1CN([C@H](C)CO)C(=O)Cc2cc(NS(=O)(=O)c3cccs3)ccc2O[C@@H]1CN(C)C(=O)Nc1ccc(F)cc1 | inactive
57 | O=C(NCc1ccccc1)C1=C[C@H](C2CC2)C[C@H](OCc2ccc(CO)cc2)O1 | inactive
58 | COc1cc(O[C@@H]2O[C@H](CO[C@H]3OC[C@](O)(COC(=O)c4ccc(O)c(OC)c4)[C@H]3O)[C@@H](O)[C@H](O)[C@H]2O)ccc1O | inactive
59 | Cc1scc(C(=O)NCCc2ccc(S(N)(=O)=O)cc2)c1-c1ccccc1 | inactive
60 | COC(=O)COc1c(Sc2ccc([N+](=O)[O-])cc2)c(C)nn1-c1ccccc1 | inactive
61 | COc1cccc(NC(=O)c2cc([N+](=O)[O-])ccc2NC(=O)CN2CCCCCC2)c1 | inactive
62 | Nc1nnc(SCCN2C(=O)c3ccccc3S2(=O)=O)s1 | inactive
63 | Cc1noc(C)c1NC(=O)Nc1ccc2c(c1)CC(=O)N([C@@H](C)CO)C[C@@H](C)[C@@H](CN(C)C(=O)NC(C)C)O2 | inactive
64 | C[C@@H]1CN([C@H](C)CO)C(=O)c2cc(NS(=O)(=O)c3ccccc3)ccc2O[C@@H](C)CCCCO[C@@H]1CN(C)C(=O)CCC(F)(F)F | inactive
65 | C[C@@H]1CN([C@@H](C)CO)C(=O)c2cc(NC(=O)CCCN(C)C)ccc2O[C@@H](C)CCCCO[C@H]1CN(C)Cc1ccc2c(c1)OCO2 | inactive
66 | CCOc1ccc(OCC(=O)Nc2cc(C)c(Cl)cc2OC)cc1 | inactive
67 | Cc1noc(C)c1S(=O)(=O)Nc1ccc2c(c1)C(=O)N([C@H](C)CO)C[C@H](C)[C@H](CN(C)C(=O)CCC(F)(F)F)OCCCC[C@H](C)O2 | active
68 | COC(=O)C1=CO[C@@H](O[C@@H]2O[C@H](CO)[C@@H](O)[C@H](O)[C@H]2O)[C@@H]2[C@@H](C)[C@@H](OC(=O)C3=CO[C@@H](O[C@@H]4O[C@H](CO)[C@@H](O)[C@H](O)[C@H]4O)[C@@H]4[C@@H](C)[C@@H](OC(C)=O)C[C@H]34)C[C@H]12 | inactive
69 | COc1cc(/C=C/C(=O)NCCc2ccc(O)cc2)ccc1O | inactive
70 | C[C@@H]1CN([C@H](C)CO)C(=O)CCCn2cc(nn2)CO[C@@H]1CN(C)C(=O)Nc1ccc(-c2cccs2)cc1 | inactive
71 | Cn1c(OCc2cccnc2)nc2c1c(=O)n(Cc1ccc(Cl)c(Cl)c1)c(=O)n2C | inactive
72 | CC(C)NC(=O)N(C)C[C@H]1OCCCC[C@H](C)Oc2ccc(NC(=O)Nc3ccc4c(c3)OCO4)cc2C(=O)N([C@H](C)CO)C[C@@H]1C | inactive
73 | C[C@H]1CN([C@@H](C)CO)C(=O)c2cccc(NC(=O)c3cnccn3)c2O[C@H]1CN(C)S(=O)(=O)c1cn(C)cn1 | inactive
74 | CS(=O)(=O)N(CC(=O)Nc1ccc(C(N)=O)cc1)c1cccc(C(F)(F)F)c1 | inactive
